Measurements reported in PubChem BioAssay (NCATS).
Results filed as inconclusive are left out. Calls of active or inactive are those of the source. The call rests on the fitted dose curve; in most records, active means well fitted curve in the direction sought with a large enough effect; inconclusive means small, poorly fitted or top-dose-only effect, or another doubt; inactive means no such curve, though single readings can be large; an effect the other way counts as inactive or inconclusive.

How the values were obtained:
[1] = tested on: Zika virus NS2B-NS3 protease; assay: Primary screen GU AMC qHTS for Zika virus inhibitors (AID 1347154); details: Zika NS2B-NS3 unlinked protease, AMC fluorogenic substrate; series mostly up to 54.1 µM; further: nearly all actives have a fitted effect of over 70% in size
In short: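 Unlinked Zika NS2B hydrophilic domain–NS3 protease complex at 25 nM in 10 mM Tris-HCl pH 8.0, 0.01% Tween 20, with an AMC peptide substrate. Fluorescence change (340/450 nm) over 15 min at room temperature, normalized to controls, fitted to 4-parameter Hill.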

[2] = qHTS to identify inhibitors of the type 1 interferon - major histocompatibility complex class I in skeletal muscle: primary screen against the NCATS Pharmaceutical Collection (AID 1347407); details: human skeletal muscle cells, IFN-b-induced MHC-I HiBiT luminescence, 24 h; series mostly up to 45.9 µM;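 further: luminescence of HiBiT knocked into endogenous HLA-B as interferon-induced MHC class I level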; further: potency means the concentration at half of the fitted maximal effect
In short: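 Compounds […] were added to CRISPR-engineered HLA-B-HiBiT C25cl48 human myoblasts with 4.0 ng/ml IFN-beta. After 24 hrs at 37 C, cells were lysed and HiBiT luminescence measured.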

[3] = tested on: Zika virus NS2B-NS3 protease (unlinked); assay: Optimization of GU AMC qHTS for Zika virus inhibitors: Unlinked NS2B-NS3 protease assay (AID 1347151); details: recombinant ZIKV NS2B-NS3 protease, fluorogenic AMC substrate; series mostly up to 52.5 µM; further: nearly all actives have a fitted effect of over 80% in size; further: potency means the concentration at half of the fitted maximal effect
In short: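 Fluorescence gain (340/450 nm) over 15 min at room temperature, ~20% conversion, gave percent inhibition fitted to a 4-parameter Hill equation; enzyme was unlinked NS2B-NS3 (25 nM final), pH 8.0 Tris buffer.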

[4] = qHTS to identify inhibitors of the type 1 interferon - major histocompatibility complex class I in skeletal muscle: primary screen against the NCATS LOPAC collection (AID 1347405); details: iHSKM muscle cells, IFN-b-induced MHC-I HiBiT luminescence, 24 h; series mostly up to 45.9 µM;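 further: lytic HiBiT luminescence reporting HLA-B protein level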; further: potency means the concentration at half of the fitted maximal effect
In short: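 Cells: C25cl48 human myoblasts, HiBiT-tagged HLA-B*08:01, stimulated with IFN-beta 4.0 ng/ml. Compounds are titrated 1:4.3 over 7 points from 46 uM final and incubated 24 hrs; endogenous MHC class I is quantified by HiBiT lytic luminescence.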

[5] = biological target: Lysine-specific demethylase 5B (Homo sapiens) (UniProt Q9UGL1); assay: Optimization screen for KDM5B Histone Demethylases FDH coupled qHTS against the LOPAC library (AID 1347166); details: KDM5B demethylation, FDH-coupled NADH fluorescence (FDH is formaldehyde dehydrogenase); series mostly up to 57.5 µM
In short: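 KDM5BDeltaAP (200nM final) preincubated 10 min with compound, then 12.5uM H3K4Me3, 25uM a-ketoglutarate, ascorbate, Fe(II), NAD+ and FDH added; 50mM HEPES pH 7.5, 0.01% Tween-20. NADH fluorescence (340/450 nm) change over 30 min, room temperature.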

Measured: Potency

Lysine-specific demethylase 5B (Homo sapiens), sequence (Q9UGL1 whole entry, looked up): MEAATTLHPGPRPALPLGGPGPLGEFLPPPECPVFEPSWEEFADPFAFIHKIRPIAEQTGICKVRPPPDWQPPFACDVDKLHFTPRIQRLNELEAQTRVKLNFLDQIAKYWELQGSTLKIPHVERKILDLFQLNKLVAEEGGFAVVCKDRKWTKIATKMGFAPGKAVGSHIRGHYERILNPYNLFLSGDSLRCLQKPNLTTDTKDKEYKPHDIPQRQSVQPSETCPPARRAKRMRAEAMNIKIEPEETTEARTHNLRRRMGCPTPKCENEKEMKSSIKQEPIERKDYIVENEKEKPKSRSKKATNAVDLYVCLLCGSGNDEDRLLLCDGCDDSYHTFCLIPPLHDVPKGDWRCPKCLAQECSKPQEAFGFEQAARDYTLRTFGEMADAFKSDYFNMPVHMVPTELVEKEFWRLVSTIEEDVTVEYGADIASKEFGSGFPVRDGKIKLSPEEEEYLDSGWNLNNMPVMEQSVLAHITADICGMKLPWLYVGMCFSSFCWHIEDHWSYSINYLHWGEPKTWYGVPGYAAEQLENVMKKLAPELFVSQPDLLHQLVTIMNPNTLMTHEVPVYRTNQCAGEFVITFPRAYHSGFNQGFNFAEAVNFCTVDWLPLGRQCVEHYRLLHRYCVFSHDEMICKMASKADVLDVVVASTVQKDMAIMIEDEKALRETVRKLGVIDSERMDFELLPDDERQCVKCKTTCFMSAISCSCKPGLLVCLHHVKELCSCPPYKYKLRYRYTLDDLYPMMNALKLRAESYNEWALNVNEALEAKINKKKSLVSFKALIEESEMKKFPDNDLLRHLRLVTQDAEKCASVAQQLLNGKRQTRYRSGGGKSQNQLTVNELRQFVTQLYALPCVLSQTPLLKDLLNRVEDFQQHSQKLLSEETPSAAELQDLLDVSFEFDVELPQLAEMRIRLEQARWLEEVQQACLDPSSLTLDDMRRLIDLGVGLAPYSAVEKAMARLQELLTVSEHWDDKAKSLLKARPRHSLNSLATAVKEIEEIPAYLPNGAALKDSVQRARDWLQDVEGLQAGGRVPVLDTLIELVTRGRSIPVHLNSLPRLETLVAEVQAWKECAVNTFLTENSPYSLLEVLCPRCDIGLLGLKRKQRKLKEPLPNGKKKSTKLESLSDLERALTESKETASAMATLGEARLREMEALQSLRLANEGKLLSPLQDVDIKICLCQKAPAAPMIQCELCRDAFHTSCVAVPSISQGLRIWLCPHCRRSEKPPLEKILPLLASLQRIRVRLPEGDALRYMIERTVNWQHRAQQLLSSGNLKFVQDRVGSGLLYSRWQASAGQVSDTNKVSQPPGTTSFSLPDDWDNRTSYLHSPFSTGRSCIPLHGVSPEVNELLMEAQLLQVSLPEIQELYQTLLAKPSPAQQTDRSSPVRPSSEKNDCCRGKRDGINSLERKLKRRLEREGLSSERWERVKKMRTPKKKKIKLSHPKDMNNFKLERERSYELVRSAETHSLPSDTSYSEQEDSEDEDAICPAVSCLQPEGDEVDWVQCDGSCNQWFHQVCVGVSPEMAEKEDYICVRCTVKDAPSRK

CCCCOCCOCCOCc1cc2c(cc1CCC)OCO2
inactive: [1] | [2]

Cc1ccc(=O)n(-c2ccccc2)c1
inactive: [1] | [4] | [2]
active: [3] 26.7 µM

CN(C)C/C=C(/c1ccc(Br)cc1)c1cccnc1
inactive: all assays above

CC1=C(C)C(=O)C(CCCCC#CCCCC#CCO)=C(C)C1=O
inactive: [1] | [4] | [2]

NC(=Nc1ccccc1)Nc1ccccc1
inactive: [1] | [2]

CCn1cc(C(=O)O)c(=O)c2cc3c(cc21)OCO3
inactive: [1] | [4] | [2]
active: [3] 23.8 µM

Cc1nc2ccccn2c(=O)c1CCN1CCC(C(=O)c2ccc(F)cc2)CC1
inactive: [1] | [4] | [2]

C[N+](C)(C)CCCCCCCCCC[N+](C)(C)C
not listed: [5]
inactive: all other assays above

CN(C)CCCN1c2ccccc2Sc2ccc(C(F)(F)F)cc21
not listed: [4]
inactive: all other assays above

COC(=O)[C@@H](N)Cc1ccc(O)c(O)c1
inactive: [3] | [4] | [2]

Fc1ccc(C(c2ccc(F)cc2)N2CCN(C/C=C/c3ccccc3)CC2)cc1
inactive: all assays above

C[N+](C)(C)CCOC(=O)CCC(=O)OCC[N+](C)(C)C
inactive: all assays above

CC(=O)[C@]1(O)Cc2c(O)c3c(c(O)c2[C@@H](O[C@H]2C[C@H](N)[C@H](O)[C@H](C)O2)C1)C(=O)c1ccccc1C3=O
active: [4] 1 µM | [2] 5.28 µM
inactive: [3] | [1]

CSc1ccc(C(=O)c2[nH]c(=O)[nH]c2C)cc1
inactive: [3] | [4] | [2]

OCCN1CCN(CCCN2c3ccccc3C=Cc3ccccc32)CC1
inactive: all assays above

CCc1c(C)[nH]c2c1C(=O)C(CN1CCOCC1)CC2 (stereo not given)
inactive: all assays above

CCN(CC)CCCN(c1ccccc1)C1Cc2ccccc2C1
not listed: [5]
inactive: all other assays above

Cc1ccc(S(=O)(=O)NC(=O)NN2CCCCCC2)cc1
inactive: all assays above

Cc1cc(C)c(/C=C2\C(=O)Nc3ccccc32)[nH]1
inactive: [1] | [5]

CNCCCN1c2ccccc2CCc2ccccc21
inactive: all assays above

Cc1cccc(C)c1NC(=O)C(C)N (stereo not given)
not listed: [5]
inactive: all other assays above

CCc1cccc(N(C)C(N)=Nc2cccc3ccccc23)c1
inactive: all assays above

C#CCN(C)CCCOc1ccc(Cl)cc1Cl
not listed: [5]
inactive: all other assays above
